A selection: hits, their analogues and other compounds. The true share with any hit is near 3.9%.
CCHFV vOTU inh – CCHFV vOTU protease inhibition; Pep-AMC fluorescence; 370,000 compounds, 0.55% hits; AID 651958; inhibition, % at 11.5 µM; in the data active = inhibition above about 30%
BoNT A protease – BoNT A light chain protease inhibition; inhibition, % at 10 µM; 360,000 compounds, 0.17% hits; multiplex microsphere protease substrate cleavage, flow cytometry
Autofluor counter – flagged as autofluorescent in microsphere protease counterscreen | compound autofluorescence counterscreen, microsphere flow cytometry; stronger effect = higher value | fluorescence intensity (test concentration not listed) | 360,000 compounds, 3.1% hits | AID 624483; in the data active = fluorescence intensity above about 16000; inconclusive = no clear call, values can overlap the other calls
3CLpro inhibitor – SARS-CoV 3CLpro protease inhibition; recombinant SARS-CoV 3CLpro, quenched FRET peptide cleavage; 290,000 compounds, 0.14% hits; inhibition, % at 6 µM; AID 1706; in the data active = inhibition above about 12%
Anthrax LF prot – anthrax lethal factor protease inhibition; inhibition, % at 10 µM; AID 588501; multiplex microsphere protease cleavage assay, LF; P15917; 360,000 compounds, 0.12% hits
Target sequence (P15917 whole entry, looked up): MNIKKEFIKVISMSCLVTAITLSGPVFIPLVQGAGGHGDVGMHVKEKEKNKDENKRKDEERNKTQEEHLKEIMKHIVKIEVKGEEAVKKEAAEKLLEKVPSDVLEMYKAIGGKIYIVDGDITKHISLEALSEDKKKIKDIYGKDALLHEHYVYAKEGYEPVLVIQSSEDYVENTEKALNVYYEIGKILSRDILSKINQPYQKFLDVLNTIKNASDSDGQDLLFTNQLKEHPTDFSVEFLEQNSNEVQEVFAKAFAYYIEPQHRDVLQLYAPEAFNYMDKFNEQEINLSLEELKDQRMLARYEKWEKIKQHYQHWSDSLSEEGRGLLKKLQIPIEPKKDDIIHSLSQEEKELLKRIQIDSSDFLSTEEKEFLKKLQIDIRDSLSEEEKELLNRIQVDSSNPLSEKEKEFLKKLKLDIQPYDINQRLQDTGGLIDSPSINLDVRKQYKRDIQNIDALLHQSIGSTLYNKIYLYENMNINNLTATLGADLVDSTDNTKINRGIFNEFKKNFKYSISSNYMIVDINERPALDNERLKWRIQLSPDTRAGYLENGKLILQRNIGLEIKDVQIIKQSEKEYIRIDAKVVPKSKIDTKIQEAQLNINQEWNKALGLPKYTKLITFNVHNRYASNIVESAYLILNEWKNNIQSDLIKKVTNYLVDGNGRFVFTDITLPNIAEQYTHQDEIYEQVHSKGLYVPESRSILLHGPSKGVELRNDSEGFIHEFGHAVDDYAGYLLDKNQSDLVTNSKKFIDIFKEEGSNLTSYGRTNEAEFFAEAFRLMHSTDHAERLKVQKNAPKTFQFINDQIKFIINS
BoNT F protease – BoNT F light chain protease inhibition. Multiplex microsphere protease cleavage assay, flow cytometry. inhibition, % at 10 µM. 360,000 compounds, 0.22% hits; in the data active = inhibition above about 35%, passing the limit was not always enough; inconclusive = no clear call, values can overlap the other calls
Numbers stand for hits; - = inactive; ? = inconclusive; . = no result shown. Rule as the data show it, unless noted: active = inhibition above about 30%; inconclusive = no clear call, values can overlap the other calls; inactive = below that.

SMILES	CCHFV vOTU inh	BoNT A protease	Autofluor counter	3CLpro inhibitor	Anthrax LF prot	BoNT F protease
COCCn1c(N2CCN(c3ccc(OC)cc3)CC2)nc2c1c(=O)n(C)c(=O)n2C	-	-	17764	-	-	-
CC(C)(C)OC(=O)[C@H](Cc1ccccc1)NC(=O)c1nc[nH]c1C(=O)NCc1ccccc1	-	-	-	-	-	-
Cc1cc(C)cc(OCC(=O)N2N=C(c3cccnc3)CC2(O)C(F)(F)F)c1 (centres undefined)	-	-	-	-	-	-
O=[N+]([O-])/C=C/c1cn(Cc2ccc(F)cc2)c2ccccc12	-	38	-	-	31	-
COC(=O)[C@H](C)NC(=O)NCc1ccco1	.	-	20251	-	-	-
CC1=C(C(=O)NCc2ccccc2)C(c2ccc(C)o2)n2ncnc2N1 (centres undefined)	-	?	20601	-	-	-
COc1ccc(CN2CCOCC2)cc1Br	.	?	23516	-	-	-
O=C(Oc1ccc2c(c1)OCO2)c1ccc(Br)c(S(=O)(=O)N2CCOCC2)c1	-	?	23166	-	-	-
NC(=O)C1CCN(Cc2nc3ccccc3c(=O)[nH]2)CC1	-	-	23828	-	-	-
O=C(Cc1c[nH]c2ccccc12)Nc1ccc(Nc2ccncc2)cc1	-	.	.	.	.	.
COC(=O)CSc1nc(C)cc(C)n1	-	-	-	-	-	-
CCCN(CCC)CCCNS(=O)(=O)c1ccc2c(c1)oc(=O)n2C	-	?	23740	-	-	-
O=C(c1cc(C2CC2)on1)N(C1CCCCC1)C1CCOCC1	-	.	.	.	.	.
COc1ccc(C(=O)Nc2c(Cl)cc(Cl)cc2C(=O)NCCN2CCOCC2)cc1	-	?	21881	-	-	-
C=CCn1c(=NC(=O)c2ccc(S(=O)(=O)N3CCCc4ccccc43)cc2)sc2cc(S(N)(=O)=O)ccc21	-	-	-	-	37	-
CCOC(=O)c1ccc(S(=O)(=O)N2CCN(CC(=O)NC(=O)NC(C)(C)C)CC2)cc1	-	?	?	-	-	-
CCOC(=O)[C@]12CCCC=C1N(CCCOC)C(=O)[C@@H]2CC(=O)NCc1cccs1	-	.	.	.	.	.
N#C/C(=C1\CCCN1)c1nc2ccccc2c(=O)[nH]1	-	-	-	-	-	-
O=C(CNS(=O)(=O)c1ccccc1)N1CCN(c2ccccn2)CC1	-	.	.	.	.	.
CCOC(=O)[C@]12CCCC=C1N(CCCOC)C(=O)[C@@H]2CC(=O)NCc1cccc(C(F)(F)F)c1	-	.	.	.	.	.
CN1CCN(C2=C(NS(=O)(=O)c3ccccc3)C(=O)c3ccccc3C2=O)CC1	.	-	-	-	-	-
O=C(NC1(C(F)(F)F)NC(=O)N(Cc2ccco2)C1=O)c1cccnc1 (centres undefined)	-	-	-	-	-	-
Cn1c(=O)c2cc(S(=O)(=O)N3CCN(Cc4ccccc4)CC3)ccc2n(C)c1=O	-	.	.	.	.	.
Cn1cc(CNC(=O)C23CC4CC(CC(C4)C2)C3)cn1	-	-	-	-	-	36
Oc1ccc(Cl)cc1C1=NCCNC(C(F)(F)C(F)F)=C1	-	-	22480	-	-	-
SMILES	CCHFV vOTU inh	BoNT A protease	Autofluor counter	3CLpro inhibitor	Anthrax LF prot	BoNT F protease
COC(=O)c1ccc(NS(=O)(=O)c2cccc3cccnc23)cc1	-	-	18372	-	-	-
COc1ccc(-c2cc(C(F)(F)F)c(C#N)c(SCC(=O)Nc3nc(C)co3)n2)cc1	.	-	-	-	-	-
O=C(Cn1c(C(F)(F)F)nc2ccccc21)c1ccc(Cl)cc1	-	-	18546	-	-	-
CCCC(=O)N1CCC[C@]2(CC[C@@H](CCC(=O)OCC)O2)C1	-	.	.	.	.	.
CCCCCC(=O)NC1CCCCN(Cc2ccccc2C)C1=O (centres undefined)	-	.	.	.	.	.
COc1ccc(NC(=O)CC(Cc2ccccc2)C(=O)O)cc1 (centres undefined)	-	-	22709	-	-	-
Clc1cccc(N2CCNCC2)c1Cl	-	-	19873	-	-	-
C=C(C)C1CC=C(C)/C(=N/NC(=O)COc2cccc(C)c2)C1 (centres undefined)	-	-	17668	-	-	-
CCc1ccc(N2C(=O)Cc3c2nc(N)c(C#N)c3N)cc1	-	?	21928	-	-	-
O=S(=O)(NCCOc1ccccc1)c1ccc2ccccc2c1	-	?	19154	-	-	-
O=C(Nc1ccc2c(c1)OCCO2)c1ccc(S(=O)(=O)N2CCCCC2)cc1	-	-	16458	-	-	-
CC(=O)Nc1nonc1C(=O)N1CCC(C)CC1	-	-	20925	-	-	-
Cc1ccc2nc(-c3ccc(NC(=O)CSc4nnc(-c5cccc(Cl)c5)n4Cc4ccco4)cc3)sc2c1	-	.	.	.	.	.
Cc1csc(NC(=O)c2ccc(COc3cccc(F)c3)o2)n1	-	.	.	.	.	.
COc1ccc(NC(=O)CCC(=O)OCc2ccc(C(=O)Oc3ccc(Cl)cc3)cc2)cc1	-	-	19988	-	-	-
CC(=O)c1cccc(NC(=O)C2=CC(c3cccs3)=NS(=O)(=O)N2C)c1	-	-	-	-	-	-
O=C1CCC(=O)N1OCCCOc1ccccc1	-	-	17200	-	-	-
COc1ccc(/C=N/OC/C(O)=C(\C#N)c2nc3ccccc3[nH]2)cc1	-	-	22111	-	-	-
Cc1ccccc1CN1CCCCC(NC(=O)c2cccc(F)c2)C1=O (centres undefined)	-	.	.	.	.	.
CC1(NC(=O)N2CCCCC2)CCS(=O)(=O)C1 (centres undefined)	-	-	22585	-	-	-
COc1cc(OC)cc(C(=O)Nc2cccc(NC(=O)c3ccccc3)c2)c1	-	-	-	-	-	-
Cc1cccc(C(=O)Nc2nc3ncccn3c2-c2ccc(F)cc2)c1	-	.	.	.	.	.
CCOC(=O)c1c(-c2ccccc2Cl)cn2ccccc12	-	-	21999	-	-	-
O=C(O)c1cccc(NC(=O)c2ccc(N3C(=O)c4ccc(C(=O)Nc5cccc(C(=O)O)c5)cc4C3=O)cc2)c1	-	-	-	-	-	-
Cc1cccc(NC(=O)C23CCC(C)(C(=O)O2)C3(C)C)c1 (centres undefined)	-	-	-	-	-	-
SMILES	CCHFV vOTU inh	BoNT A protease	Autofluor counter	3CLpro inhibitor	Anthrax LF prot	BoNT F protease
COc1ccc(Cn2c(CCC(=O)Nc3ccc(CC#N)cc3)nc3cccnc32)cc1	-	-	22433	-	-	-
O=C(Nc1ccccc1Sc1ccccc1)c1ccccc1	-	-	-	-	-	-
CCC(=O)Nc1ccc2nc(SCC(=O)N3CCCC3)sc2c1	.	-	20940	-	-	-
COC(=O)C1Sc2[nH]c(=O)sc2C(c2ccc(Cl)cc2)C1C(=O)OC (centres undefined)	-	-	-	-	-	-
Cc1ccc(O)c(C2=NCCNC(C(F)(F)C(F)F)=C2)c1	-	-	23315	-	-	-
CCOC(=O)C(C)(C)Sc1ncnc2nc[nH]c12	-	?	23381	-	-	-
COc1ccc(N(C(=O)c2cccc([N+](=O)[O-])c2)S(=O)(=O)c2ccc3c(c2)n(C)c(=O)n3C)cc1	-	?	16542	-	-	-

Source: PubChem (several laboratories)
